Measured values reported in ChEMBL document CHEMBL3988442, “University of Dundee, Small-Polar-MMV Screening Library” (2021).
Out of some 69,000 compounds screened, about 1,000 (1.4%) showed an effect of 50% or more. The list comes from a sample in which strong results are over-represented; it also holds similar structures and randomly drawn compounds.

Tested on: Leishmania donovani
Test: Leishmania intramacrophage assay
Assay type: functional, organism-based
Parameters: scale not given: in the data most compounds retested in dose-response had high values

CCc1cc(NCCc2cnccn2)n2nc(C)c(C)c2n1
Percent Effect (30.3 µM, […]): 3.819%

CNC(=O)[C@H]1CCS(=O)(=O)[C@@H]2CN(Cc3ccc(OC)cc3)C[C@H]12
Percent Effect (30 µM, 30.03 µM): 7.266%

Cc1cccc(C(=O)N2CCCCC2c2nc3cc(F)ccc3[nH]2)n1 (centres undefined)
Percent Effect (30.3 µM, […]): 32.48%

Cc1noc([C@H]2C[C@@H]3CCN(c4nnc(C)s4)C[C@H]3O2)n1.O=C(O)C(F)(F)F
Percent Effect (30.3 µM, […]): 7.673%

Cc1noc([C@@H]2CC[C@@H]3[C@@H](CCN3c3nnc(C)s3)O2)n1.O=C(O)C(F)(F)F
Percent Effect (30.3 µM, […]): 50.59%

Cc1noc([C@@H]2C[C@@H]3CCN(c4nnc(C)s4)C[C@H]3O2)n1.O=C(O)C(F)(F)F
Percent Effect (30.3 µM, […]): 45.73%

O=C(NCCc1nnc2n1CCC2)NCC1(c2ccccc2F)CC1
Percent Effect (30.3 µM, […]): 6.319%

CC(C)NC(=O)C[C@@H]1CCNC[C@@H]1Cc1cc(-c2ccccc2)on1
Percent Effect (30.3 µM, […]): -4.938%

O=C(NCC1CC2(CO1)CN(c1ncccn1)C2)C1CCC1 (centres undefined)
Percent Effect (30.3 µM, […]): 1.586%

CCOC(=O)N1CCC(NC(=O)Nc2cccnc2OCC)CC1
Percent Effect (30 µM): 21.62%

COCCNC(=O)c1cc(-c2ccc3c(c2)CCO3)n[nH]1
Percent Effect (30.3 µM, […]): -2.658%

O=C(Nc1ccccc1)C1CN(Cc2ccco2)CC12CCOCC2.O=C(O)C(F)(F)F (centres undefined)
Percent Effect (30.3 µM, […]): 14.17%

O=C(Nc1ccccc1)C1CN(CC2CCOCC2)CC12CCOCC2.O=C(O)C(F)(F)F (centres undefined)
Percent Effect (30.3 µM, […]): 6.071%

O=C(Nc1ccccc1)C1CN(CC2CC2)CC12CCOCC2.O=C(O)C(F)(F)F (centres undefined)
Percent Effect (30 µM, 30.03 µM): 52.69%

Cc1nccn1C1CCCN(C(=O)CCNc2ncccn2)C1 (centres undefined)
Percent Effect (30 µM): -4.975%

COc1ncccc1CN1CCc2[nH]nc(C(=O)N(C)C)c2C1
Percent Effect (30.3 µM, […]): 13.46%

FC(F)(F)c1nc(NC2CCCC2)c2ccccc2n1
Percent Effect (30 µM, 30.03 µM): 52.6%

FC(F)(F)c1nc(NC2CCc3ncnn3C2)c2ccccc2n1 (centres undefined)
Percent Effect (30.3 µM, […]): -21.34%

FC(F)(F)c1nc(NC2CCCCC2)c2ccccc2n1
Percent Effect (30.3 µM, […]): 22.7%

COc1ccc(NC(=O)CCc2c(C)nc3cc(O)nn3c2C)cn1
Percent Effect (30 µM, 30.03 µM): 19.21%

CCC(CC)C(=O)N1CCN(Cc2nc3ccccc3c(=O)[nH]2)CC1
Percent Effect (30.3 µM, […]): 0.3817%

CN(C)CCCN(C)C1CCN(c2cccc(-c3cscn3)c2)CC1
Percent Effect (30.3 µM, […]): 61.93%

CC(C)CC(C)NC1CCN(c2cccc(-c3cscn3)c2)CC1 (centres undefined)
Percent Effect (30.3 µM, […]): 17.78%

CN(Cc1ccon1)C1CCN(c2cccc(-c3cscn3)c2)CC1
Percent Effect (30.3 µM, […]): -3.333%

c1cc(-c2cscn2)cc(N2CCC(NCCc3cccs3)CC2)c1
Percent Effect (30.3 µM, […]): 68.46%

c1ccc(-c2cccc(N3CCC(NCCc4cscn4)CC3)c2)cc1
Percent Effect (30.3 µM, […]): 97.96%

O=C1CCCN1c1cccc(N2CCC(NCCc3cscn3)CC2)c1
Percent Effect (30.3 µM, […]): 16.35%

Cc1cc(CN(C)C2CCN(c3cccc(-c4cscn4)c3)CC2)on1
Percent Effect (30.3 µM, […]): 19.61%

CN(Cc1cnn(C)c1)C1CCN(c2cccc(-c3cscn3)c2)CC1
Percent Effect (30.3 µM, […]): 12%

CN(Cc1nccs1)C1CCN(c2cccc(-c3cscn3)c2)CC1
Percent Effect (30.3 µM, […]): 8.314%

CC1CN(C(=O)c2cccc(OCc3cscn3)c2)CCO1 (centres undefined)
Percent Effect (30 µM): 15.03%

CNC(=O)CN([C@H]1C[C@H]2CCOC[C@H]2C1)S(=O)(=O)c1ccccc1
Percent Effect (30.3 µM, […]): -15.54%

O=c1oc(-c2cccs2)nn1CC1(O)CCCCC1
Percent Effect (30.3 µM, […]): -0.7487%

COc1cccc2c1OCC(NCCCOc1cccnc1)C2 (centres undefined)
Percent Effect (30.3 µM, […]): 0.7744%

O=C(O)C(F)(F)F.c1ncn(Cc2cn3c(n2)CN(CC2CCCC2)CC3)n1
Percent Effect (30.3 µM, […]): -12.84%

CC(NCC1(N(C)C)CCOCC1)c1ccc(SC(F)F)cc1 (centres undefined)
Percent Effect (30.3 µM, […]): 43.5%

CCc1ccc(C(=O)N2CC(C(=O)NC(C)C)C3(CCOCC3)C2)cc1 (centres undefined)
Percent Effect (30.3 µM, […]): 20.17%

CN(C)C(=O)c1cnc2n1CCN(Cc1ccsc1)C2.O=C(O)C(F)(F)F
Percent Effect (30.3 µM, […]): 24.8%

Cc1ccc(C(=O)NC(C)Cn2cccn2)c(=O)[nH]1 (centres undefined)
Percent Effect (30.3 µM, […]): 61.08%

Cc1ccc(C(=O)NCC(C)Cn2cccn2)c(=O)[nH]1 (centres undefined)
Percent Effect (30.3 µM, […]): 5.92%

Cc1ccc(C(=O)OC(C)Cn2cccn2)c(=O)[nH]1 (centres undefined)
Percent Effect (30.3 µM, […]): 9.557%

CCC(O)CN1CCN(C(=O)c2ccn(C)c(=O)c2)CC1 (centres undefined)
Percent Effect (30 µM): 25.79%

CSCCC(Nc1nc(C)cc(C)n1)C(=O)NC(C)(C)CO (centres undefined)
Percent Effect (30.3 µM, […]): -4.466%

COC1CCCN(C(=O)Nc2nc(C)n(C)n2)C1 (centres undefined)
Percent Effect (30 µM, 30.03 µM): 27.05%

O=C(NCCCN1CCc2ccccc2C1)c1cccnc1O
Percent Effect (30 µM, 30.03 µM): 26.46%

O=C(c1ccoc1)N(Cc1cccnc1)C1CC1
Percent Effect (30.3 µM, […]): 22.13%

O=C(c1ccoc1)N(Cc1ccncc1)C1CC1
Percent Effect (30.3 µM, […]): 53.31%

O=C(c1ccoc1)N(Cc1ccccn1)C1CC1
Percent Effect (30.3 µM, […]): -9.366%

CSc1ccc(-c2nc(CN3CCC(C(N)=O)CC3)c(C)o2)cc1
Percent Effect (30.3 µM, […]): -4.149%

CNC(=O)C1CCN(Cc2nc(-c3ccc(SC)cc3)oc2C)C1 (centres undefined)
Percent Effect (30.3 µM, […]): 7.886%

CSc1ccc(-c2nc(CN3C[C@@H](C)NC[C@@H]3C)c(C)o2)cc1
Percent Effect (30.3 µM, […]): 42.57%

CSc1ccc(-c2nc(CN3CCNCC3C)c(C)o2)cc1 (centres undefined)
Percent Effect (30.3 µM, […]): 81.77%

CSc1ccc(-c2nc(CN3CCC(CN)C3)c(C)o2)cc1 (centres undefined)
Percent Effect (30.3 µM, […]): 98.64%

CSc1ccc(-c2nc(CN3CCC(NC(C)=O)CC3)c(C)o2)cc1
Percent Effect (30.3 µM, […]): 13.21%

CNS(=O)(=O)c1cc(C(=O)NC2COc3ccccc3C2)ccc1OC (centres undefined)
Percent Effect (30.3 µM, […]): -9.324%

CN(C)C(=O)c1cccc(CCNc2ccccc2S(C)(=O)=O)c1
Percent Effect (30.3 µM, […]): 7.886%

CN(Cc1cn(C2CCNCC2)nn1)CC1CCCO1 (centres undefined)
Percent Effect (30.3 µM, […]): 7.398%

CN(Cc1cn(CC2CCNCC2)nn1)CC1CCCCO1 (centres undefined)
Percent Effect (30.3 µM, […]): -23.25%

CCN(Cc1cn(CC2CCNCC2)nn1)CC1CCCO1 (centres undefined)
Percent Effect (30.3 µM, […]): 62.19%

COC[C@H]1CCCN1c1nccc(-c2cnn(-c3ccccc3C)c2)n1
Percent Effect (30.3 µM, […]): 41.43%

Cc1ccccc1-n1cc(-c2ccnc(N3CCCC(O)C3)n2)cn1 (centres undefined)
Percent Effect (30.3 µM, […]): 16.96%

Cc1ccccc1-n1cc(-c2ccnc(N3CCCC(CN)C3)n2)cn1 (centres undefined)
Percent Effect (30.3 µM, […]): 67.45%

COc1ccccc1N1CCN(Cc2nccc(OC)c2OC)CC1=O
Percent Effect (30.3 µM, […]): -10.47%

CN(Cc1ccc2c(c1)OCO2)C(=O)c1ccc(C2CCCO2)s1 (centres undefined)
Percent Effect (30.3 µM, […]): -16.35%
